aSyn UTR act = Activators working through SNCA 5'UTR binding (MLPCN) | alpha-synuclein 5'UTR reporter, activators screen | activity score, % (tested at 7.5 µM), hits read low | 7.1% of 300,000 active | AID 1814; in the data active means activity score below about -60%
Hits are given with their value; 0 = inactive; + = active, no number. These entries were drawn from the full list.

SMILES | aSyn UTR act
Cc1cc(C)c2nc(NNC(=O)c3ccc(S(=O)(=O)N4CCCC(C)C4)cc3)sc2c1 (stereo not drawn) | 0
COc1ccc(C(=O)Cc2cc3cccc(OC)c3oc2=O)cc1 | -79
O=C(c1ccccc1)c1ccc(N2CCCC2)cc1 | -108.6
O=C1C(c2ccccc2)=[N+]([O-])c2ccccc21 | -94
CCCCN(CC)CCNC(=O)c1cc2c(-c3ccc(Cl)cc3)nn(C)c2s1 | 0
Cc1c(C(=O)Nc2nc3ccccc3[nH]2)cccc1[N+](=O)[O-] | -167
COCCN(C(=O)c1ccco1)c1nnc(-c2ccc(F)cc2)s1 | -92
O=C(Cc1n[nH]c(=O)c2ccccc12)OCC(=O)c1ccc2c(c1)OCCO2 | 0
COC(=O)c1ccc(-c2ccc(/C=N/NC(=O)CC3(C)OCCCO3)o2)cc1 | -67
COc1cc([C@@H]2c3cc4c(cc3[C@@H](NC3CCN(Cc5ccccc5)CC3)[C@H]3COC(=O)[C@H]23)OCO4)cc(OC)c1O | 0
O=C(/C=C/Nc1ccc(F)c(F)c1)c1cccs1 | -374.4
CC1(C)Cc2c(sc(NC(=O)c3ccc(Br)o3)c2C#N)CO1 | -91
COC(=O)c1sc(NC(=O)/C=C/c2ccccc2Cl)nc1C | -87
CCc1ccc2c(c1)C1(NN=C(c3cccc4ccccc34)S1)C(=O)N2 (stereo not drawn) | 0
COc1ccc(C(=O)Nn2c(SCC(=O)N3CCC(C)CC3)nc3ccccc3c2=O)cc1 | 0
Cc1ccc(-n2c(=S)[nH]c3c(oc4ccccc43)c2=O)cc1 | -100
O=C(N/N=C/C(Cl)=C/c1ccccc1)c1cnccn1 | -102
Cc1c(C(=S)Nc2ccccc2)cnn1-c1ccccc1 | -108
COc1ccc(C(=O)Nc2cnc(NC(=O)c3cccs3)cc2C)cc1 | -83
Cc1ccccc1Cn1cc(NC(=O)c2nc3ncccn3n2)cn1 | -95
CCOc1ccc2[nH]c3c(NCCCOC)ncnc3c2c1 | -96.1
Cn1c(C(=O)NCCC2=CCCCC2)cc2c(=O)n3ccccc3nc21 | -70.2
CC(/C=N/NC(=O)c1ccncc1)=C\c1ccc(C(C)C)cc1 | -146
C=CCn1c(O)c(N=NC(=S)Nc2ccccc2F)c2ccccc21 | 0
CC(=O)n1nc(-c2ccc(C)cc2)nc1NCc1ccco1 | -161
SMILES | aSyn UTR act
COc1cc(/C=N/O)ccc1OCc1ccccc1Cl | -113
O=C1N(Cc2ccc(F)cc2)CCN1c1ccc(F)cc1 | -81.4
Cc1ccc2sc3ccc(NC(=O)c4ccccc4Cl)cc3c(=O)c2c1 | -109.1
O=C(/C=C/c1c[nH]c2ccccc12)c1cccc2ccccc12 | -94.7
CCC(C)N1C(=O)S/C(=C/c2ccc3c(c2)n(C)c(=O)n3C)C1=O (stereo not drawn) | -69
O=C(CCc1nnc(Cc2cccc(C(F)(F)F)c2)o1)NCCc1ccccc1F | -71
CCCCCc1ccc(-c2cn(Cc3ccc(C)cc3)nn2)cc1 | -99.5
CCN(Cc1ccc(OC)c(F)c1)C(=O)CCl | -74
Cc1cc(OCc2cc(C(=O)N3CCCCCC3)no2)cc(C)c1Cl | -132
CC(C)(C)OC(=O)N/N=C/c1cccc([N+](=O)[O-])c1 | -129
O=C(COc1ccc(F)cc1)Nc1nc2c(s1)CCCC2 | -91.9
COc1ccc(CNC(=O)c2cc(C3CC3)on2)cc1 | -106
COC(=O)Cc1c(C)c2ccc(OC(C)C)cc2oc1=O | -156
Cc1ccccc1C(=O)O/N=C(\N)Cc1cccs1 | -131
Cc1ccc(C(=O)CN2C(=O)NC3(CCCCCC3)C2=O)c(C)c1 | -131.7
CSc1nc(-c2ccc(Cl)cc2)nn1C(=O)c1ccco1 | -107.2
CC(C)(C)C1CCC(OC(=O)CN2CCCCC2)CC1 (stereo not drawn) | -63
C/C(=N\NC(=O)c1ccccc1)c1ccc(C)c([N+](=O)[O-])c1 | -109.0
O=C1C(=C2SCCCS2)CC/C1=C\c1ccc(F)cc1 | 0
Cc1ccoc1C(=O)Nc1cccc2ccccc12 | -92
CCCSc1nnc(NC(=O)Nc2ccccc2OC)s1 | -143.6
COC(=O)c1ccc(OCC(=O)c2ccccc2)cc1 | -133.2
Cc1cc(C)nc(SCC(=O)N2CCc3ccccc32)n1 | -78
O=C(NNC(=O)c1cc2ccccc2oc1=O)c1ccccc1 | -108
Fc1ccccc1-c1nc(-c2ccncc2)no1 | -115.9
SMILES | aSyn UTR act
CC(=O)NC1=NN(C(C)=O)C(c2ccc(C(C)C)cc2)S1 (stereo not drawn) | -77.5
Cc1cc(-n2c(C)cc(C(=O)COc3ccccc3[N+](=O)[O-])c2C)no1 | -68
CCCc1cc(C(=O)Nc2ccccc2SC)no1 | -155.5
CN(C)c1ccc(C(=O)NC2CCCc3ccccc32)cc1 (stereo not drawn) | -71
COc1ccccc1-c1cnn2c(NC3CCCC3)cc(C)nc12 | -181.9
CCn1c(C)c(C)c2cc(C(=O)NC3CCCCCC3)ccc21 | -87
O=C(Nc1ccc(Cl)cc1)c1ccco1 | -131
CC(=O)Nc1ccc(/C=C/c2nc3ccccc3[nH]c2=O)cc1 | -82.6
CCSc1nnc(NC(=O)c2ccc(Br)s2)s1 | -89.3
COc1cc(/C=N/NC(=O)c2nnn(-c3nonc3N)c2C(C)C)ccc1OCc1ccccc1 | -82
O=C(Nc1ccc(Cl)cc1)C1C2CCCCC21 (stereo not drawn) | -150
CCN1CCN(c2cc(C)c3cc(NC(=O)c4cc(OC)cc(OC)c4)ccc3n2)CC1 | -97.8
O=C(c1nc2ccccc2[nH]1)c1ccccc1[N+](=O)[O-] | -74
Cc1ccc(C(=O)Nc2ccccc2C(=O)NC(C(=O)O)C(C)C)cc1 (stereo not drawn) | -69
CC1OC(Nc2ccc(N=Nc3ccccc3)cc2)C(O)C(O)C1O (stereo not drawn) | -63
COc1ccccc1NC1=C(Cl)C(=O)N(C2CCCCC2)C1=O | -91
Cc1ccc(C(=O)Nc2cccc3cccnc23)cc1C | -87
C/C(=N\NC(=O)c1csc(C)c1C)c1ccc(C)s1 | -93
COc1ccc(N2C(=S)NC3N2C(=S)NC3(C)c2ccccc2)cc1 (stereo not drawn) | -93
Brc1ccccc1/C=N/Nc1ccc2ccccc2n1 | -256
c1ccc2c(c1)[nH]c1c3ccccc3sc21 | -138.2
COc1ccc(-c2cc(=O)c3ccccc3[nH]2)cc1 | -79
CCc1ccc(CNC(=O)Cc2ccc(NC(=O)C3=C(C)OCCS3)cc2)cc1 | 0
CC(C)C(=O)Nc1cccc(NC(=S)NC(=O)c2cccs2)c1 | -126
Fc1ccc(N/N=C/c2ccc(N3CCOCC3)cc2)c(F)c1 | -207
SMILES | aSyn UTR act
COc1ccc(C2CC(c3ccc(Br)cc3)=NN2C(=S)Nc2ccccc2)cc1 (stereo not drawn) | -78
CCCC(=O)c1ccc(-c2ccccc2)cc1 | -70
S=C(Nc1nc2c(s1)CCCC2)NC1CC1 | -92.3
COc1ccc(/C(C)=N/Nc2ccccc2Cl)c(O)c1 | -102
O=C(Nc1nc2ccccc2[nH]1)c1ccccc1O | -73.8
COCCNC(=O)Cc1c(C)c2c(cc(C)c3c(C(C)(C)C)coc32)oc1=O | -116
CN1CCC(Oc2ccc(Sc3ccccc3)cc2)CC1 | -77
O=C(Nc1nnc(-c2ccc(F)cc2)s1)c1ccco1 | -121
COc1ccc(OCCSc2ncnc3nc[nH]c23)cc1 | -81
COC(=O)CSc1nc2cc3c(cc2cc1C#N)OCO3 | -201
Cn1c(SCc2ccccc2F)nnc1-c1cnccn1 | -187
CSc1ccccc1OCc1cc(C(=O)N2CCN(C3CCCC3)C(=O)C2)no1 | -112
CCCSc1ccc(C(=O)Nc2ccc(F)cc2F)cn1 | -87
COc1ccc(NC(=S)Nc2cccc3cnccc23)cc1 | -72
O=C(CSc1nnc(-c2ccc(O)cc2)o1)N1CCOCC1 | -76.8
CCn1c(SCc2ccccc2Cl)nc2ccccc21 | -97
